# Inconclusive results are not listed. Values without a mark were called inactive. The call rests on the fitted dose curve; in most records, active means well fitted curve in the direction sought with a large enough effect; inconclusive means small, poorly fitted or top-dose-only effect, or another doubt; inactive means no such curve, though single readings can be large or run the other way. Where a SMILES comes first, the peptide text is derived from it. Bridges are numbered along the chain shown (N, C = ends). [ ]: non-standard residue; d: D form. The star is where a group is joined. ξ: configuration not given here. d(aThr) = C[C@@H](O)[C@@H](N)C(=O)O; ξThr(3R) = C[C@@H](O)C(N)C(=O)O; X3 = CC[C@@H](C)CCCCC(=O)*; dDab = NCC[C@@H](N)C(=O)O
# Assay: qHTS Assay for Identifying Gametocytocidal Compounds (AID 743244);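 further: actives lower the fluorescent signal which means gametocytes are killed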
# Settings: P. falciparum 3D7 stage III-V gametocytes, alamarBlue, 72 h; max response: active compounds read low
# How it was run: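 Stage III–V gametocytes of P. falciparum 3D7 were seeded at 20,000 cells/well onto pre-dispensed compounds. After 72 h, 37 °C, 5% CO2, alamarBlue was added for another 24 h.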
# On the % scale 0 is the no-effect control and ±100 the full control effect.
row,Structure (SMILES),max response [%]
1,CC(=O)Nc1ccc(NC(=S)NC(=O)c2ccc(C(C)(C)C)cc2)cc1,-8.07
2,CN(C)C=Nc1c(I)cc(I)c(CCC(=O)O)c1I,14.5
3,Cc1cccc(C)c1Nc1ncccc1C(=O)O,11.3
4,O=P(O)(O)CP(=O)(O)O,-3.27
5,CC(C)(C)c1ccc(CN2CCN(C(c3ccccc3)c3ccc(Cl)cc3)CC2)cc1 (configuration not stated),-2.06
6,CO/N=C(\C(=O)N[C@@H]1C(=O)N2C(C(=O)O)=C(C[N+]3(C)CCCC3)CS[C@H]12)c1csc(N)n1,15.9
7,Oc1ccc(Cl)c2c1CCC2,-5.98
8,CO[C@H]1C[C@H](O[C@H]2[C@H](C)[C@@H](O[C@@H]3O[C@H](C)C[C@H](N(C)C)[C@H]3O)[C@@H](C)C[C@]3(CO3)C(=O)[C@H](C)[C@@H](O)[C@@H](C)[C@@H](C)OC(=O)[C@@H]2C)O[C@@H](C)[C@@H]1O,-2.69
9,CN1C(C(=O)Nc2ccccn2)C(=O)c2sc(Cl)cc2S1(=O)=O (configuration not stated),11.6
10,NC(=O)[C@@H]1C[C@]2(NC(=O)NC2=O)c2cc(F)ccc2O1,-13.1
11,O=C(O)c1ccc(OCCn2ccnc2)cc1,0.359
12,O=S(=O)(O)CCCS(=O)(=O)O,2.64
13,CCCCCCCCCCCCCCCC(=O)OC[C@H](COP(=O)([O-])OCC[N+](C)(C)C)OC(=O)CCCCCCCCCCCCCCC,1.23
14,O=C(O)CC/C=C\CC[C@@H]1[C@@H](N2CCCCC2)[C@@H](O)C[C@@H]1OCc1ccc(-c2ccccc2)cc1,-9.09
15,O=C1CC[C@@H](C(=O)N[C@H]2C[C@@H]2c2ccccc2)N1,-4.02
16,CCCCCCOC(=O)c1cccnc1,30.2
17,C=C1CC[C@H](O)C/C1=C\C=C1/CCC[C@]2(C)[C@@H]([C@H](C)CCCC(C)C)CC[C@@H]12,7.84
18,CCOC(=O)c1c[nH]c2cc(OCC(C)C)c(OCC(C)C)cc2c1=O,-10.7
19,CCCCCCCCCCCCCCCCCC(=O)OCC(C)O (configuration not stated),2.45

row,Structure (SMILES),max response [%]
1,Cn1nnnc1SCC1=C(C(=O)O)N2C(=O)[C@@H](NC(=O)[C@H](O)c3ccccc3)[C@H]2SC1,-1.19
2,CC(C)N1CCN(c2ccc(OC[C@H]3CO[C@](Cn4cncn4)(c4ccc(Cl)cc4Cl)O3)cc2)CC1,3.43
3,O=C1c2ccccc2C(=O)C1c1ccc(F)cc1,5.59
4,Cn1cc(NC(=O)c2cc(NC(=O)c3cc(NC=O)cn3C)cn2C)cc1C(=O)NCCC(=N)N,6.22
5,O=C1/C(=C\c2cccs2)CCC/C1=C\c1cccs1,5.47
6,CC[C@@H](C)CCCCC(=O)N[C@H](CCN)C(=O)N[C@@H](C(=O)N[C@H](CCN)C(=O)N[C@@H]1CCNC(=O)C([C@@H](C)O)NC(=O)[C@@H](CCN)NC(=O)[C@@H](CCN)NC(=O)[C@@H](CC(C)C)NC(=O)[C@@H](Cc2ccccc2)NC(=O)[C@@H](CCN)NC1=O)[C@@H](C)O (stereo partly drawn) (X3-[dDab][d(aThr)][dDab][dDab][dDab][dF][dL][dDab][dDab][ξThr(3R)]; lactam 4-C),13.9
7,N[C@H](CC(=O)O)C(=O)O,2.16
8,OCCN1CCN(CC/C=C2/c3ccccc3Sc3ccc(Cl)cc32)CC1,-5.02
9,CC1(O)CCC(C(C)(C)O)CC1 (configuration not stated),5.51
10,CC(C)CCCC(C)NC(C)C (configuration not stated),15.9
11,CCOC(=O)c1cc(-c2ccccc2)nc2ccc(C)cc12,-3.36
12,CO/N=C(\C(=O)N[C@@H]1C(=O)N2C(C(=O)O)=CCS[C@H]12)c1csc(N)n1,5.71
13,CC(=O)Oc1cc(C(F)(F)F)ccc1C(=O)O,17
14,NC[C@H]1O[C@H](O[C@H]2[C@H](O)[C@@H](O[C@H]3O[C@H](CO)[C@@H](O)[C@H](N)[C@H]3O)[C@H](N)C[C@@H]2N)[C@H](O)[C@@H](O)[C@@H]1O,19.4
15,C=CC1=C(C(=O)O)N2C(=O)[C@@H](NC(=O)/C(=N/OCC(=O)O)c3csc(N)n3)[C@H]2SC1 (stereo in doubt),-1.34
16,C=CC[N+]1([C@H]2C[C@H]3[C@@H]4CC[C@H]5C[C@H](O)[C@@H](N6CCOCC6)C[C@]5(C)[C@H]4CC[C@]3(C)[C@H]2OC(C)=O)CCCC1,-0.733
17,CC1(C)[C@@H]2CC[C@@]1(C)[C@H](OC(=O)CSC#N)C2,-3.31
18,CCc1ncnc2cc(OC)c(OC)cc12,-4.33
